# Test results: PubChem BioAssay AID1233 (SRMLSC, 2008)
# Results with a measured potency or affinity are listed apart. The source made the active and inactive calls.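 Rule for the calls: active = a dose-response curve fit returns a half-maximal inhibitory concentration, extrapolated values included; inactive = the fit returns no such concentration.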
# Molecular target: HMG-CoA reductase [Enterococcus faecalis] (UniProt Q9FD70)
# Experiment: class II HMG-CoA reductase inhibition potency – biochemical, Enterococcus faecalis, confirmation (AID 1233);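 note: 0% = full reaction carrier wells and 100% = background wells lacking mevalonate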
# Details: purified E. faecalis HMGR, NADPH absorbance 340 nm kinetics; series mostly up to 100 µM; inhibition: at the top concentration
row,Compound,inhibition
1,O=C(CCn1cnnn1)Nc1ccc(Cl)c(Cl)c1,-6.48% (inactive)
2,CCOC(=O)C1=C(COc2ccc(F)cc2Cl)NC(=O)NC1c1cc(C)ccc1C (stereo not drawn),-5.48% (inactive)
3,Cc1ccc(C(C(=O)NC(C)(C)C)N(Cc2ccc3c(c2)OCO3)C(=O)c2ccc(CN3CCOCC3)o2)o1 (stereo not drawn),-7.02% (inactive)
4,CN(CCO)c1cc(NCCCN2CCC(Cc3ccccc3)CC2)c2nonc2c1[N+](=O)[O-],-6.33% (inactive)
5,O=C(Nc1ccc2c(c1)OCO2)c1ccc(COc2ccc3c(c2)CCC3)o1,-1.32% (inactive)
6,COc1cc(Cn2c(=O)oc3ccc(C)cc32)ccc1OC(C)C,-4.35% (inactive)
7,COc1cc(C2CC(=O)N(CC(=O)NCC3CCCO3)c3ccccc3S2)cc(OC)c1OC (stereo not drawn),-0.73% (inactive)
8,CCOC(=O)c1c(C)oc2c1c(C=NCCO)c(O)c1ccccc12,8.35% (inactive)
9,C[C@H]1[C@H](C)CC[C@]2(C(=O)O)CC[C@]3(C)C(=CC[C@@H]4[C@@]5(C)C[C@@H](O)[C@H](O)C(C)(C)[C@@H]5CC[C@]43C)[C@H]12,-8.57% (inactive)
10,CCOc1ccc(/C(O)=C2/C(=O)C(=O)N(CC3CCCO3)C2c2ccco2)cc1 (stereo not drawn),-5.36% (inactive)
11,COc1ccc(/C=C/C(=O)NCCNC(=O)c2ccccc2)cc1OC,0.2% (inactive)
12,COc1ccc(CN2CCN(CCC(C)C)C(CCO)C2)cc1Cn1cccn1 (stereo not drawn),-0.88% (inactive)
13,Cc1ccc2nc(-c3cc(N)cc(N)c3)oc2c1,-10.3% (inactive)
14,CC(C)OC(=O)NC(C)(C)COC(=O)Nc1cccc(Cl)c1,-4.08% (inactive)
15,Cc1nc([N+](=O)[O-])c(Br)n1CC(=O)c1cccc([N+](=O)[O-])c1,-5.09% (inactive)
16,COC(=O)c1cc(NC(=O)CSc2nnc(N)s2)ccc1Cl,-0.91% (inactive)
17,Cc1ccc(NS(=O)(=O)c2ccc(NC(=O)[C@@H]3CCCC[C@@H]3C(=O)O)cc2)c(C)c1,-4.04% (inactive)
18,CCN(CCNCC(O)COCc1ccc(Cl)cc1)c1cccc(C)c1 (stereo not drawn),-8.18% (inactive)
19,Cc1ccc(-c2cc(C(=O)NCc3ccc4c(c3)OCO4)[nH]n2)c(O)c1C,-2.03% (inactive)

row,Compound,inhibition
1,Cn1c(CSc2nc3ccccc3s2)nc2ccccc21,-3.96% (inactive)
2,COC(=O)C1=C(CSc2nc3c(cc2C#N)CN(C)CC3)OC(N)=C(C#N)C1c1ccc(F)cc1 (stereo not drawn),-8.53% (inactive)
3,Cc1ccc(S(=O)(=O)ON2C(=O)c3ccccc3C2=O)c(C)c1,-6.06% (inactive)
4,C=C(C)Cn1c(-c2ccncc2)n[nH]c1=S,-5.67% (inactive)
5,CCOC(=O)c1cnn(-c2nc(-c3ccccc3)cs2)c1C(F)(F)F,-2.29% (inactive)
6,N#CCCCn1c(=O)oc2ccccc21,-2.84% (inactive)
7,CC(=O)Nc1ccc(Cc2nc3ccccc3[nH]2)cc1,-3.93% (inactive)
8,CCOc1cc(S(=O)(=O)N(CC)CC)c(OCC)cc1-n1cnnn1,-0.8% (inactive)
9,O=C(COC(=O)c1cccnc1)c1ccc(Cl)c(Cl)c1,2.21% (inactive)
10,Cc1ccc(Cc2cncc(O)c2)cc1S(=O)(=O)O,0.13% (inactive)
11,Cc1cc(Cl)ccc1Oc1nccc(N(C)C)c1C#N,-1.84% (inactive)
12,O=C(CN1CCN(c2ncc(C(F)(F)F)cc2Cl)CC1)NC(=O)NCc1ccccc1,0.06% (inactive)
13,COc1ccc(CN2CCNC(=O)C2CC(=O)NCCc2c[nH]c3ccccc23)c(OC)c1 (stereo not drawn),0.02% (inactive)
14,O=C(Nc1cccc(S(=O)(=O)N2CCCCCC2)c1)c1ccc2ccccc2n1,-2.66% (inactive)
15,CCOc1ccccc1C(=O)NC1CCN(Cc2nnnn2C2CCCC2)CC1,-1.25% (inactive)
16,Cc1ccc(CN(C)CC(=O)Nc2ccc3c(c2)CCC3)cc1,-4.12% (inactive)
17,CCn1c2ccccc2c2cc(CNCc3ccc(OC)cc3OC)ccc21,-2.66% (inactive)
18,CN(C)c1ccc2c3c(ccc(N(C)C)c13)COC2,-7.56% (inactive)
19,CN(C(=O)CCN1C(=O)C(C)(C)Nc2ccccc21)c1ccccc1,-11.7% (inactive)
